Experimental data: the OligoGym collection

Molecular target: FH
Assay: pooled miR-30 sensor sort-seq; sequence = guide strand
Details: shRNA
Also: reference of the scale not given here.

Sequence	sensor-assay potency score (higher = more potent)
TATTGCAGCAGCAATGTGCATT	-0.245
TCATATTTGTCTGAGTTCCTGA	0.043
TTTACTTGTTGAACATAACCAC	0.162
TAACACATTTTTAATCATCATT	-1.28
TATATGAGGATTGAGAGCTGTC	0.308
TCTTAGACCTAGCACATCCTAG	-0.529
TATTGCATTAGCAATCTTTGGA	0.0448
TTACATTCATATTTGTCTGAGT	0.037
TTGTCTGAGTTCCTGATCCAGT	-0.75
TTCTATTGCAGCAGCAATGTGC	-0.565
TTGCTTCACACTGAGTAGGGTT	-0.374
TTTGCTATCTTCATCAGACTGC	0.482
TTTATTAACATGATCGTTGGGA	0.847
TTAAAGTTCATCGTAGATCTCA	0.281
TTGCATTAGCAATCTTTGGATC	-0.818
TTACTTGTTGAACATAACCACT	-1.14
TTTCCTTTAAGGTTGATCCATT	-0.612
TTTCCTTTCAAACTTATCCGTT	-0.472
TTCTGTCACACCTCCAATCTTA	-0.00125
AACATAACCACTAAATTCCTGC	-0.241
